In ChEMBL document CHEMBL1961873, “Compounds: GSK PKIS; Assays: Nanosyn kinase panel” (2012):

Experiments:
[1] = biological target: 5'-AMP-activated protein kinase catalytic subunit alpha-2 (Homo sapiens) (UniProt P54646); settings: at 1 µM
[2] = biological target: T1, NUAK family SNF1-like kinase 1 (Homo sapiens) (UniProt O60285); settings: at 0.1 µM
T1 sequence (whole entry): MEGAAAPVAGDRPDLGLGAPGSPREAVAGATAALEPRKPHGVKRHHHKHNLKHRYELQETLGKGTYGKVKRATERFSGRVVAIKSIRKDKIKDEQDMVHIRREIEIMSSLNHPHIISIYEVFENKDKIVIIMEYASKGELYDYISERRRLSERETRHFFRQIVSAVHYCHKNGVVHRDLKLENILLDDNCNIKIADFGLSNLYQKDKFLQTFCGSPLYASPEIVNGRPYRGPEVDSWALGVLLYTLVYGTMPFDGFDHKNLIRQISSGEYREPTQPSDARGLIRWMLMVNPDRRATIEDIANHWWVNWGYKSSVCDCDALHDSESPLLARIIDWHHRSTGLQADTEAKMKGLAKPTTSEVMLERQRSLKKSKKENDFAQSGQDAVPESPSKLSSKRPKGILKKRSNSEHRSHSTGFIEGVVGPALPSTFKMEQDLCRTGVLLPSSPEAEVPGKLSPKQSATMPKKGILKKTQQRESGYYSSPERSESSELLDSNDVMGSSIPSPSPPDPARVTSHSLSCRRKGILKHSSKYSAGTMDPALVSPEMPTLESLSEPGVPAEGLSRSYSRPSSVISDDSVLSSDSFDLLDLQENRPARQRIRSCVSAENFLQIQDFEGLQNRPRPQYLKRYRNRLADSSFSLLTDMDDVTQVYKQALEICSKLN

[3] = biological target: T1, NUAK family SNF1-like kinase 1 (Homo sapiens); settings: at 1 µM
[4] = biological target: T2, Serine/threonine-protein kinase BRSK1 (Homo sapiens) (UniProt Q8TDC3); settings: at 0.1 µM
T2 sequence (whole entry): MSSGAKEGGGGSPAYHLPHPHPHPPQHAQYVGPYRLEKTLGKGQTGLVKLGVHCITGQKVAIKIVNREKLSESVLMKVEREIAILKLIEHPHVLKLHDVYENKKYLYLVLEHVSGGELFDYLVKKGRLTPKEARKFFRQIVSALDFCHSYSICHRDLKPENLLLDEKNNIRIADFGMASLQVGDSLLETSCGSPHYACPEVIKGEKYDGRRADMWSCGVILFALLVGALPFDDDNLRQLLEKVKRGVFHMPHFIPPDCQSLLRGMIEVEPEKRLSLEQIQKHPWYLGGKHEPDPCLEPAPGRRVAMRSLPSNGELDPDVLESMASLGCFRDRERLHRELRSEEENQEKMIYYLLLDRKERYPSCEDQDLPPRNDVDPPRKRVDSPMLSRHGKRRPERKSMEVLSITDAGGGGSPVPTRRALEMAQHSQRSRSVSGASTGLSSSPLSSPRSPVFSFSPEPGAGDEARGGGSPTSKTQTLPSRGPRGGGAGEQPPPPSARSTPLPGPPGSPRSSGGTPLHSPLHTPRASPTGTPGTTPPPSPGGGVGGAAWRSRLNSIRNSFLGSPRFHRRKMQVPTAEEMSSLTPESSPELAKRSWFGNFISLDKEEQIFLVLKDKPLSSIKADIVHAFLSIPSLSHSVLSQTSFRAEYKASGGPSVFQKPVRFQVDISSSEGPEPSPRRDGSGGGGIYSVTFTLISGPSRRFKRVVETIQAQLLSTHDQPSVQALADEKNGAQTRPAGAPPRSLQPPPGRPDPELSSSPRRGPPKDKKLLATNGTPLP

[5] = biological target: T2, Serine/threonine-protein kinase BRSK1 (Homo sapiens); settings: at 1 µM
[6] = biological target: T3, Serine/threonine-protein kinase BRSK2 (Homo sapiens) (UniProt Q8IWQ3); settings: at 0.1 µM
T3 sequence (whole entry): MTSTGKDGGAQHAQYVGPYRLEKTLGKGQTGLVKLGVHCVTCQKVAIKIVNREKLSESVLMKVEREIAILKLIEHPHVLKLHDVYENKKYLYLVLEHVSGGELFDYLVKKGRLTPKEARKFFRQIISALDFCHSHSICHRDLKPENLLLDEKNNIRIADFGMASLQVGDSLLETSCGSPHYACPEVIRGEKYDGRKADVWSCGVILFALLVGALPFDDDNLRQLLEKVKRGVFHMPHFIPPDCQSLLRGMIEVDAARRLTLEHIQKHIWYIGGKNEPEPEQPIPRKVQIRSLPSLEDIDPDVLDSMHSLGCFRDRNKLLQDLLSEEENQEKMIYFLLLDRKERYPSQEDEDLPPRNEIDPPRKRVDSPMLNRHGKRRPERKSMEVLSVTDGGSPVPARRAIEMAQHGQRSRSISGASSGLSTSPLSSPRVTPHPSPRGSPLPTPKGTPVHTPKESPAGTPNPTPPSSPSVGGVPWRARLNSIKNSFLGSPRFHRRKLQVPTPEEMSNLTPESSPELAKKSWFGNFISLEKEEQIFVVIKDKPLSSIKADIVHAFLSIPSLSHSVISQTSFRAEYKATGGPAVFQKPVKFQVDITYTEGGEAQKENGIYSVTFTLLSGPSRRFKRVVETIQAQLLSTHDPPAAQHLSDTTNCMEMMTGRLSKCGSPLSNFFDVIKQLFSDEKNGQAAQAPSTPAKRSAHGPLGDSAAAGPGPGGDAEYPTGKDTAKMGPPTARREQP

[7] = biological target: T3, Serine/threonine-protein kinase BRSK2 (Homo sapiens); settings: at 1 µM
[8] = biological target: Calcium/calmodulin-dependent protein kinase type 1D (Homo sapiens) (UniProt Q8IU85); settings: at 0.1 µM
[9] = biological target: Calcium/calmodulin-dependent protein kinase type 1D (Homo sapiens) (UniProt Q8IU85); settings: at 1 µM
[10] = biological target: Calcium/calmodulin-dependent protein kinase type II subunit alpha (Homo sapiens) (UniProt Q9UQM7); settings: at 0.1 µM;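 also: reported values are averages (mean inhibition of CAMK2A)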
Chain of Calcium/calmodulin-dependent protein kinase type II subunit alpha (Homo sapiens) (Q9UQM7 whole entry): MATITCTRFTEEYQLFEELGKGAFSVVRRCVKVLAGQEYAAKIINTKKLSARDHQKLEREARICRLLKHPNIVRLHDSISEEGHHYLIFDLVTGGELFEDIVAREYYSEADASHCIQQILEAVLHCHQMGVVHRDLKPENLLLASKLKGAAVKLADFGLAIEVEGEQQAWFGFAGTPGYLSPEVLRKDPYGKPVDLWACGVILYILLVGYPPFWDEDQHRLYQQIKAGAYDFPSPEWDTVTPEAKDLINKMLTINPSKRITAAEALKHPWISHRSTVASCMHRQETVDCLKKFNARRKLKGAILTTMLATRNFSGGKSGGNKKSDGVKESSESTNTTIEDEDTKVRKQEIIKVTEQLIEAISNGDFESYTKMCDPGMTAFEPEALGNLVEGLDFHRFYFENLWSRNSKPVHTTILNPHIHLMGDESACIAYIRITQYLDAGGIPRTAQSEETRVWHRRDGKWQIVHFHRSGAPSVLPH

Chain of Calcium/calmodulin-dependent protein kinase type 1D (Homo sapiens) (Q8IU85 whole entry, looked up): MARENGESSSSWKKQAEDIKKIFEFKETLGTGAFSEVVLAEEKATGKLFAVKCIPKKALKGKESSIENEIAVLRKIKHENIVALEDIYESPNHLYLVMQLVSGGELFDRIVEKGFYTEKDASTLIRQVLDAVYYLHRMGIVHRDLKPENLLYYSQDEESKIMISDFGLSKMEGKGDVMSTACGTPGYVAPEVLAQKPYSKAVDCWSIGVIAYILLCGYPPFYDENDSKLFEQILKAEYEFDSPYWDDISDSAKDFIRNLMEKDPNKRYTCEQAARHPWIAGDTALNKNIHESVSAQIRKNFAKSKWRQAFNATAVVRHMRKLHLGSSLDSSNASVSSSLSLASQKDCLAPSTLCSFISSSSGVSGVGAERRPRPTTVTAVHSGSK
Chain of 5'-AMP-activated protein kinase catalytic subunit alpha-2 (Homo sapiens) (P54646 whole entry, looked up): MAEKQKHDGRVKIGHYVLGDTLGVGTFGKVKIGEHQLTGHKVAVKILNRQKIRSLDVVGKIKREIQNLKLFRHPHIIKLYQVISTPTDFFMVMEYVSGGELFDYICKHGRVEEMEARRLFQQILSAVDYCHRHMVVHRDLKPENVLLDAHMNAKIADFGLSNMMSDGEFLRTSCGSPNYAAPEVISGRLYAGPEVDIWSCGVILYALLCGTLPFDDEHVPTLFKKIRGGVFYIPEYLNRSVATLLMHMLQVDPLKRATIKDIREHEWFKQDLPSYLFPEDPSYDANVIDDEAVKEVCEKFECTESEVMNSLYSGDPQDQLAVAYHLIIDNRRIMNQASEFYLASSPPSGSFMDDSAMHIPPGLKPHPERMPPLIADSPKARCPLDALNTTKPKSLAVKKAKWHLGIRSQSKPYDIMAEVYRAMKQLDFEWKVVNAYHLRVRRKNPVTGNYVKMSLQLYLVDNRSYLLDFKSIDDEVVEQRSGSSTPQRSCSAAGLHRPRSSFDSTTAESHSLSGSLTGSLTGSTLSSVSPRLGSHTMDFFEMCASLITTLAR

SMILES	inhibition [1]	inhibition [2]	inhibition [3]	inhibition [4]	inhibition [5]	inhibition [6]	inhibition [7]	inhibition [8]	inhibition [9]	inhibition [10]
CS(=O)(=O)CCNCc1ccc(-c2ccc3ncnc(Nc4ccc(OCc5cccc(F)c5)c(C(F)(F)F)c4)c3c2)o1	3.63%	2.03%	0.5%	-0.9%	-1.79%	1.37%	3.52%	-0.13%	0.72%	3.67%
N#Cc1c(NC(=O)c2cccc3ccccc23)sc2c1CCCC2	5.58%	1.58%		2.23%	3.56%	1.18%	6.1%	1.08%	2.77%	1.29%
Nc1nc(-c2ccccn2)c(-c2ccc3ncccc3n2)s1	3.76%	4.24%	5.19%	-0.41%	2.4%	0.9%	3.83%	-0.97%	0.3%	1.9%
[O-][S+]1CCN(Cc2ccc(-c3ccc4ncnc(Nc5ccc(OCc6ccccc6)c(F)c5)c4c3)o2)CC1		1.72%	2.16%	3.74%	5.47%	4.69%	5.63%	-0.91%	1.4%	1.36%
NCc1ccc(-c2nc(-c3ccc(Cl)c(O)c3)c(-c3ccncc3)[nH]2)cc1	3.06%	1.84%	3.79%	0.1%	0.59%	-0.21%	1.33%	0.15%	0.23%	0.76%
COc1cccc(-n2ncc3c(N/N=C/c4cccc(F)c4)ncnc32)c1	6.48%	3.92%		2.83%	13.7%	2.69%	20.5%	0.51%	1.96%	1.19%
O=C1NC(=O)C(c2ccc(Cl)cc2)=C1Nc1ccc(Cl)c(C(=O)O)c1	-0.57%	1.82%	3.54%	-0.49%	0.55%	0.35%	-1.78%	-0.66%	4.19%	-2.83%
c1cnn2ncc(-c3ccnc(Nc4ccc5c(c4)OCCO5)n3)c2c1	12.6%	52.8%	83.2%	0.46%	6.78%	2.51%	9.28%	1.5%	5.85%	5.45%
COc1cc2c(cc1Nc1nc(N3CCc4ccccc43)c3cc[nH]c3n1)N(C(=O)CN(C)C)CC2	3.8%	4.37%	-4.13%	2.17%	0.61%	0.98%	1.3%	0.34%	2.58%	3.95%
Nc1ncnc2occ(-c3ccc(NC(=O)Nc4cccc(C(F)(F)F)c4)cc3)c12	5.34%	1.07%	8.04%	0.85%	10.2%	5.5%	9.75%	0.29%	7.97%	2.71%
NS(=O)(=O)c1cccc(-c2ccc3c(NC(=O)C4CC4)n[nH]c3c2)c1	-0.49%	0.7%	1.95%	6.3%	41.3%	12.6%	51.8%	-0.5%	-0.98%	-4.43%
CCN1CCC(CC(=O)Nc2n[nH]c3nc(-c4cccs4)c(Br)cc23)CC1	5.99%	-2.53%	9.14%	3.39%	21.7%	2.29%	18.5%	-0.45%	1.72%	-4.08%
CN(C)c1cc2c(Nc3ccc4nc(Cc5ccccc5)[nH]c4c3)ncnc2cn1	4.85%	0.74%	1.76%	3.31%	4.38%	3.85%	4.52%	1.13%	0.72%	4.11%
Cn1cc(C=C2C(=O)Nc3cccnc32)c2ccccc21	8.64%	8.91%	44.5%	4.71%	12.3%	6.03%	12.3%	0.99%	2.41%	1.58%
COc1cc(C=NNc2ncnc3c2cnn3-c2ccccc2)ccc1O	6.79%	16.1%	57.3%	8.76%	40.1%	10.3%	43.5%	0.83%	2.96%	3.14%
O=C(Nc1n[nH]c2nc(-c3ccco3)c(Br)cc12)C1CC1	5.5%	-2.45%	4.11%	3%	12.9%	3.32%	11.5%	0.93%	1.36%	4.38%
COc1ccc(COc2ccc(Cc3cnc(N)nc3N)cc2OC)cc1	2.37%	3.64%	3.71%	4.29%	3.19%	2.82%	2.49%	3.83%	5.51%	3.64%
